# Assay results: PubChem BioAssay
# Several values for one entry are separate records, joined by “and”; a condition that tells them apart may be missing. Equal values may be shown once. Activity calls are given as the source filed them. Rule as the data show it, unless noted: active = inhibition above about 80%; inactive = the rest.
# How the values were obtained:
# [1] = blockers of cellular phospholipid synthesis – cell-based, LOPAC library, screen 4, primary screen (AID 1347384; call rule not given here); details: animal cells, phospholipid biosynthesis inhibition screen; at 10 µM
# [2] = compounds altering circadian rhythm period length – cell-based, LOPAC library, luminescence reporter (AID 2774; call rule not given here;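 also: values are relative to mean of DMSO wells on each plate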); details: circadian reporter cells, at 7 µM, actives lie on both sides
# [3] = compounds altering viability of human ES cells (AID 493140; call rule not given here;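 also: cells exposed to compounds for four days before counting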); details: human embryonic stem cell survival screen; stronger effect = higher value
# [4] = P. berghei load reduction in hepatocytes – cell-based, HepG2, luciferase luminescence, HepG2 viability, primary screen (AID 624349; in the data active = parasite load remaining mostly below about 12%, no sharp cut-off; inactive = mostly above about 10%;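 also: 100% = mean of DMSO negative control wells on the same plate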); details: P. berghei liver stage in HepG2, luciferase luminescence, concentration not given here; parasite load remaining: stronger effect = lower value; viability: measured here: HepG2 viability without parasites
# [5] = target: NAD(+) hydrolase SARM1 (Homo sapiens) (UniProt Q6SZW1); test: blocking NAD cleavage by SARM1 SAM-TIR – cell lysate, NAD-Glo luminescence (AID 1508614;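 active = compound whose remaining NAD level is above about 45 nM, limit read from the data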;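 also: higher remaining NAD means stronger inhibition of SARM1 NADase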); details: SAM-TIR HEK293T lysate NADase, at 1 µM, stronger effect = higher value
# [6] = target: Mitogen-activated protein kinase 7 (Homo sapiens) (UniProt Q13164); test: Gal4-ERK5 driven luciferase induction – cell-based, HTS, primary screen (AID 1508626;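 active = luciferase signal above three times the same-plate solvent-only control wells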;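 also: luciferase driven by Gal4-ERK5 fusion binding five Gal4 sites before minimal TATA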); details: HeLa Gal4-ERK5 transactivation, 18 h, at 5 µM, stronger effect = higher value
# [7] = tested on: Hepatitis C virus NS3 helicase; test: blockers of NS3h binding to ssDNA – biochemical, fluorescence polarization, LOPAC1280 library, primary screen (AID 687035; in the data active = inhibition above about 37%); details: Purified HCV NS3 helicase, Cy5-dT15 ssDNA binding fluorescence polarization; stronger effect = higher value; concentration not given here
# [8] = compounds altering Cy5-DNA-NS3h complex signal – biochemical, LOPAC1280, artefact control for HCV NS3 helicase inhibitor project (AID 687037; call rule not given here); details: Cy5-DNA-NS3h complex fluorescence interference counterscreen
# [9] = galactose survival enhancers in mitochondrial complex I cybrids – cell-based, galactose medium, ATP luminescence, primary screen (AID 1645843;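 active = z-score of at least 1.8 in each of two replicates, scored against plate mean and spread of sample wells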;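 also: positive z means more ATP and so rescue of galactose-driven cybrid death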); details: complex I mutant cybrid cells, 72 h, stronger effect = higher value
# [10] = growth inhibition, single agents and combos, LFS_MB_1R, cell-based, cisplatin or BGB combos, synergistic combos for chromothripsis tumors (AID 1671452); details: LFS_MB_1R medulloblastoma cells, stronger effect = higher value;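 also: cells exposed for 96 hours before readout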
# [11] = growth inhibition, single agents and combos, CRL2098, cell-based, BGB or cisplatin IC20 combos, synergistic combos for chromothripsis tumors (AID 1671454); details: CRL2098 osteosarcoma cells, drug combinations, stronger effect = higher value;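 also: cells exposed for 96 h before readout; 0% = vehicle DMSO and 100% = killing by high DMSO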
# [12] = growth inhibition, single agents and combos, HD-MB03, cell-based, BGB or cisplatin IC20 combos, synergistic combos for chromothripsis tumors (AID 1671455; in the data active = inhibition above about 83%;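 also: 0% = vehicle DMSO and 100% = high DMSO as cytotoxic control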); details: HD-MB03 medulloblastoma cells, stronger effect = higher value
# [13] = growth inhibition, single agents and combos, UWB1.289, cell-based, BGB or cisplatin combos, synergistic combos for chromothripsis tumors (AID 1671456); details: UWB1.289 ovarian carcinoma cells, stronger effect = higher value;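 also: cells exposed to compound for four days; 0% = vehicle DMSO and 100% = killing by high DMSO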
# [14] = growth inhibition, single agents and combos, LFS_MB_2R, cell-based, cisplatin combos, synergistic combos for chromothripsis tumors (AID 1671457); details: LFS_MB_2R medulloblastoma cells, stronger effect = higher value;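 also: cells exposed to compound for four days before readout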
# [15] = UWB1.289_BRCA1 ovarian cancer growth, cell-based, BGB or cisplatin combinations (AID 1671459); details: UWB1.289 BRCA1 ovarian carcinoma, drug combinations, stronger effect = higher value
# [16] = drug combination toxicity in non-malignant astrocytes – cell-based, BGB or cisplatin IC20 combos, cytotoxicity control for chromothriptic childhood tumor combination screen (AID 1671460); details: Human astrocytes, viability inhibition, drug combinations, at 0.5 µM, stronger effect = higher value;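 also: cells exposed to compounds for 96 hours before viability readout; 0% = vehicle and 100% = killing control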
# [17] = measured here: combination with BGB IC40, at 0.05 µM
# [18] = measured here: combination with cisplatin, at 0.5 µM
# [19] = measured here: combination with cisplatin, at 5 µM
# [20] = measured here: combination with BGB at IC20, at 0.5 µM
# [21] = measured here: combination with cisplatin at IC20, at 0.5 µM
# [22] = measured here: combo with BGB at IC20, at 0.5 µM
# [23] = measured here: combo with cisplatin at IC20, at 0.5 µM
# [24] = measured here: inhibition with BGB combination, at 0.05 µM
# [25] = measured here: inhibition with cisplatin combination, at 0.05 µM
# [26] = BGB combination, concentration series, at 5 µM
# [27] = cisplatin combination, concentration series, at 5 µM
# [28] = measured here: combo with BGB IC20
# [29] = measured here: combo with cisplatin IC20
# Chain of NAD(+) hydrolase SARM1 (Homo sapiens) (Q6SZW1 whole entry, looked up, the tested form may be a part): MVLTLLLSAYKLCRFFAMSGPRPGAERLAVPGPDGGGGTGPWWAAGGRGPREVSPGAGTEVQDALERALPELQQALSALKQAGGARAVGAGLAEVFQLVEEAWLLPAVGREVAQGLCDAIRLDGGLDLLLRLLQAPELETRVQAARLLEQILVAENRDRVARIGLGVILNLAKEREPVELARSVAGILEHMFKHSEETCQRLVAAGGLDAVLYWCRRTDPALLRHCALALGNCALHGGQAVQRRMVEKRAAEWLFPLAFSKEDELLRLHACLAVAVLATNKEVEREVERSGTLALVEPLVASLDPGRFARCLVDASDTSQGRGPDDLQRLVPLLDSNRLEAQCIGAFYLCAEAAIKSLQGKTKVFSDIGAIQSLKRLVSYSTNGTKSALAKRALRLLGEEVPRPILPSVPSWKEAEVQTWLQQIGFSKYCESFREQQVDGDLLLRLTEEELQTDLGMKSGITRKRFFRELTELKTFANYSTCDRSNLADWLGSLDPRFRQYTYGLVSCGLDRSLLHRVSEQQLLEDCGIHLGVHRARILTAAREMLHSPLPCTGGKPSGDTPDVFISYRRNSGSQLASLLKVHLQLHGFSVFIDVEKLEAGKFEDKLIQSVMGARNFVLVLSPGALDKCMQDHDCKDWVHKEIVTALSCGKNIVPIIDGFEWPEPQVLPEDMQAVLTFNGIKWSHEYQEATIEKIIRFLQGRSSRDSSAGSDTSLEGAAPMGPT
# Chain of Mitogen-activated protein kinase 7 (Homo sapiens) (Q13164 whole entry, looked up, the tested form may be a part): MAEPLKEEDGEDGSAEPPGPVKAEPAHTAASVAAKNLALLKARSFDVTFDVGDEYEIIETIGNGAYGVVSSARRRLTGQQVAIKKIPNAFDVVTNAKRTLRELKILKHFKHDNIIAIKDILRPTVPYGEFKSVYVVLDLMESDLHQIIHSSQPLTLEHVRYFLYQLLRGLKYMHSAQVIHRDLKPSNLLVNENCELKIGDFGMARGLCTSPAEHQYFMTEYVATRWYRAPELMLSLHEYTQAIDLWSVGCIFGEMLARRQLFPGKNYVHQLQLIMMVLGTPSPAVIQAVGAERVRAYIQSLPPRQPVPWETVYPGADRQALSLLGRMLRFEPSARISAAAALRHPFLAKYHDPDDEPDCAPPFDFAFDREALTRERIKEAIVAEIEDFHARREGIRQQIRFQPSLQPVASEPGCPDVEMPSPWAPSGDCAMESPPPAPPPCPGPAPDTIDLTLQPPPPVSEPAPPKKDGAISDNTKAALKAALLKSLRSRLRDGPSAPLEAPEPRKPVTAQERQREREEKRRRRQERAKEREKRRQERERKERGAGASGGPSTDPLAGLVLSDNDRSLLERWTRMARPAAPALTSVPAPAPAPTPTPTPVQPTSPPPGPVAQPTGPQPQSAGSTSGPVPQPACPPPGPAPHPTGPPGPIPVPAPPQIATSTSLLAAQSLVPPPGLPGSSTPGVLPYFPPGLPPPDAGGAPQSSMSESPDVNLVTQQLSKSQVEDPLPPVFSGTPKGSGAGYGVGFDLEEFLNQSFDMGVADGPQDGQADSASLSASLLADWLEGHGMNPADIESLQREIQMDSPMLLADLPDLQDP
smiles,measurement,setting,value
O=C(NOC[C@H](O)CO)c1ccc(F)c(F)c1Nc1ccc(I)cc1F,outcome,[1],inactive
O=c1cc(-c2ccc(O)c(O)c2)oc2cc(O)cc(O)c12,period change,[2],0.085 h (inactive)
same,survival,[3],0.75 (inactive)
same,parasite load remaining,[4],83% (inactive)
same,viability,[4],96.4%
CCC(=O)OCC(=O)[C@@]1(OC(=O)CC)[C@@H](C)C[C@H]2[C@@H]3CCC4=CC(=O)C=C[C@]4(C)[C@@]3(F)[C@@H](O)C[C@@]21C,remaining NAD,[5],10 nM (inactive)
same,luciferase signal,[6],156 AU (inactive)
O=c1c2ccccc2nc2n1CCc1c-2[nH]c2ccccc12,period change,[2],0.11 h (inactive)
same,inhibition,[7],2% (inactive)
same,fluorescence ratio (interference),[8],1 (inactive)
same,outcome,[1],inactive
same,z-score,[9],1.2 (inactive)
CN(C)c1cc(NC(=O)CNC(C)(C)C)c(O)c2c1C[C@H]1C[C@H]3[C@H](N(C)C)C(=O)C(C(N)=O)=C(O)[C@@]3(O)C(=O)C1=C2O,remaining NAD,[5],10 nM (inactive)
CC(C)(C)OC(=O)Nc1ccc(-c2cc(C(=O)NCCCCCCC(=O)NO)no2)cc1,inhibition,[10]; at 0.5 µM,-23.9% (inactive) and 0.63% (inactive)
same,inhibition,[10]; [17],-39.1% and -9.87%
same,inhibition,[10]; [18],-43.1% and 4.1%
same,inhibition,[10]; [19],61.5% and 70.7%
same,inhibition,[11]; at 0.5 µM,-72.5% (inactive) and -77.6% (inactive)
same,inhibition,[11]; [20],-95.4% and -52.6%
same,inhibition,[11]; [21],-69.5% and -63.5%
same,inhibition,[12]; at 0.5 µM,9.94% (inactive) and 21.1% (inactive)
same,inhibition,[12]; [22],2.31% and 13%
same,inhibition,[12]; [23],19.2% and 51.1%
same,inhibition,[13]; at 0.5 µM,-1.75% (inactive) and 9.21% (inactive)
same,inhibition,[13]; [24],-25.1% and -31.2%
same,inhibition,[13]; [25],-18.4% and -19.7%
same,inhibition,[14]; at 0.5 µM,-15% (inactive) and -8.72% (inactive)
same,inhibition,[14]; [18],-1.56% and 8.91%
same,inhibition,[14]; [19],69.3% and 57.6%
same,inhibition,[15]; [26],81.5% and 72.3%
same,inhibition,[15]; at 0.5 µM,-3.45% (inactive) and 2.97% (inactive)
same,inhibition,[15]; [27],90.6% and 89.6%
same,inhibition,[16],10.3% (inactive) and 12.5% (inactive)
same,inhibition,[16]; [28],8.87% and 11.7%
same,inhibition,[16]; [29],7.42% and 16.9%
O=C1C(CCC(O)c2ccc(F)cc2)C(c2ccc(O)cc2)N1c1ccc(F)cc1 (configuration not stated),z-score,[9],-0.345 (inactive)
CC(C)CN(C[C@@H](O)[C@H](Cc1ccccc1)NC(=O)O[C@H]1CCOC1)S(=O)(=O)c1ccc(N)cc1,parasite load remaining,[4],15.6% (inactive)
same,viability,[4],75.5%
same,z-score,[9],0.4 (inactive)
CNCc1ccc(-c2[nH]c3cc(F)cc4c3c2CCNC4=O)cc1,inhibition,[10]; at 0.5 µM,-10.6% (inactive) and -7.69% (inactive)
same,inhibition,[10]; [17],-6.36% and 4.87%
same,inhibition,[10]; [18],19.1% and -25%
same,inhibition,[10]; [19],-18.5% and -25.3%
same,inhibition,[11]; at 0.5 µM,-36.2% (inactive) and -5.02% (inactive)
same,inhibition,[11]; [20],-29.2% and -1.4%
same,inhibition,[11]; [21],-44.8% and 9.17%
same,inhibition,[12]; at 0.5 µM,-4.75% (inactive) and 7.82% (inactive)
same,inhibition,[12]; [22],-19.4% and -2.99%
same,inhibition,[12]; [23],-1.52% and 19.2%
same,inhibition,[13]; at 0.5 µM,3.38% (inactive) and 18.2% (inactive)
same,inhibition,[13]; [24],-7.35% and 1.55%
same,inhibition,[13]; [25],-18.2% and 33.2%
same,inhibition,[14]; at 0.5 µM,-21.7% (inactive) and 11% (inactive)
same,inhibition,[14]; [18],-36.4% and 1.09%
same,inhibition,[14]; [19],-18.9% and -8.07%
same,inhibition,[15]; [26],7.87% and 16.2%
same,inhibition,[15]; at 0.5 µM,2.14% (inactive) and 11.2% (inactive)
same,inhibition,[15]; [27],1.67% and 2.25%
same,inhibition,[16],5.22% (inactive) and 8.56% (inactive)
same,inhibition,[16]; [28],-3.65% and 3.02%
same,inhibition,[16]; [29],2.06% and 7.11%
Nc1nc(OCc2ccccc2)c2[nH]cnc2n1,period change,[2],-0.35 h (inactive)
same,inhibition,[7],-2% (inactive)
same,fluorescence ratio (interference),[8],0.9 (inactive)
same,outcome,[1],inactive
same,z-score,[9],-0.125 (inactive)
COC(=O)C1=CO[C@@H](O)[C@@H]2C(CO)=CC[C@H]12,inhibition,[7],-3% (inactive)
same,fluorescence ratio (interference),[8],1 (inactive)
same,outcome,[1],inactive
same,z-score,[9],-0.175 (inactive)
CO[C@H]1/C=C/O[C@@]2(C)Oc3c(C)c(O)c4c(O)c(c(/C=N\N5CCN(C6CCCC6)CC5)c(O)c4c3C2=O)NC(=O)/C(C)=C\C=C\[C@H](C)[C@H](O)[C@@H](C)[C@@H](O)[C@@H](C)[C@H](OC(C)=O)[C@@H]1C,inhibition,[10]; at 0.5 µM,-26.5% (inactive)
same,inhibition,[10]; [17],5.18%
same,inhibition,[10]; [18],-21.5%
same,inhibition,[10]; [19],-13.2%
same,inhibition,[11]; at 0.5 µM,-17.9% (inactive)
same,inhibition,[11]; [20],-42.5%
same,inhibition,[11]; [21],-28.1%
same,inhibition,[12]; at 0.5 µM,-12% (inactive)
same,inhibition,[12]; [22],-9.84%
same,inhibition,[12]; [23],-22%
same,inhibition,[13]; at 0.5 µM,0.22% (inactive)
same,inhibition,[13]; [24],-17.7%
same,inhibition,[13]; [25],-11.8%
same,inhibition,[14]; at 0.5 µM,-7.15% (inactive)
same,inhibition,[14]; [18],-29.8%
same,inhibition,[14]; [19],-34%
same,inhibition,[15]; [26],4.16%
same,inhibition,[15]; at 0.5 µM,-5.57% (inactive)
same,inhibition,[15]; [27],10.5%
same,inhibition,[16],-10.7% (inactive)
same,inhibition,[16]; [28],-21%
same,inhibition,[16]; [29],-11%
